The supplement of paper PMC11732987, “Enantioselective OTUD7B fragment discovery through chemoproteomics screening and high-throughput optimisation” (Communications Chemistry, 2025)

Assays:
Test in all cases: log2 ratio of Biotin-Ahx-Ub-VS probe labelling (fragment/DMSO); higher = less target engagement (more negative = stronger competition), active = hit call of the paper (q ≤ 0.05, log2 ratio ≤ -1)
Conditions in all cases: compound concentration: 200 uM; treatment time: 3 h
OTUD6B = molecular target: T1, OTUD6B (UniProt Q8N6M0)
T1 sequence (whole entry): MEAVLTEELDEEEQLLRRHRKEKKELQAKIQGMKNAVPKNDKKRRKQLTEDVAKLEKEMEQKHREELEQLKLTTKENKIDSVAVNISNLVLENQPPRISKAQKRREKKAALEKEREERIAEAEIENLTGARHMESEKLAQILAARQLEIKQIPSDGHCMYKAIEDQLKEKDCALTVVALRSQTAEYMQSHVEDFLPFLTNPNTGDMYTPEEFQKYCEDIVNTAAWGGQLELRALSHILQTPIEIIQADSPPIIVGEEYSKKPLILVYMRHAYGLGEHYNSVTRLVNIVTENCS
How it was run: (§1)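 Using Biotin-Ahx-Ub-VS at 0.5 µM final for 1 h, DUBs were labelled in HEK293T lysate (495 µg per sample) that had first been treated in triplicate with fragment at 200 µM or vehicle for 3 h. NeutrAvidin enrichment, LysC and trypsin digestion and diaPASEF LC-MS/MS followed. Spectronaut label-free quantities were global-median-normalised. Values are average log2 fragment/vehicle ratios by unpaired t-test, using proteins with ≥2 unique peptides.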

OTUD7B = molecular target: T2, OTUD7B (UniProt Q6GQQ9)
T2 sequence (whole entry): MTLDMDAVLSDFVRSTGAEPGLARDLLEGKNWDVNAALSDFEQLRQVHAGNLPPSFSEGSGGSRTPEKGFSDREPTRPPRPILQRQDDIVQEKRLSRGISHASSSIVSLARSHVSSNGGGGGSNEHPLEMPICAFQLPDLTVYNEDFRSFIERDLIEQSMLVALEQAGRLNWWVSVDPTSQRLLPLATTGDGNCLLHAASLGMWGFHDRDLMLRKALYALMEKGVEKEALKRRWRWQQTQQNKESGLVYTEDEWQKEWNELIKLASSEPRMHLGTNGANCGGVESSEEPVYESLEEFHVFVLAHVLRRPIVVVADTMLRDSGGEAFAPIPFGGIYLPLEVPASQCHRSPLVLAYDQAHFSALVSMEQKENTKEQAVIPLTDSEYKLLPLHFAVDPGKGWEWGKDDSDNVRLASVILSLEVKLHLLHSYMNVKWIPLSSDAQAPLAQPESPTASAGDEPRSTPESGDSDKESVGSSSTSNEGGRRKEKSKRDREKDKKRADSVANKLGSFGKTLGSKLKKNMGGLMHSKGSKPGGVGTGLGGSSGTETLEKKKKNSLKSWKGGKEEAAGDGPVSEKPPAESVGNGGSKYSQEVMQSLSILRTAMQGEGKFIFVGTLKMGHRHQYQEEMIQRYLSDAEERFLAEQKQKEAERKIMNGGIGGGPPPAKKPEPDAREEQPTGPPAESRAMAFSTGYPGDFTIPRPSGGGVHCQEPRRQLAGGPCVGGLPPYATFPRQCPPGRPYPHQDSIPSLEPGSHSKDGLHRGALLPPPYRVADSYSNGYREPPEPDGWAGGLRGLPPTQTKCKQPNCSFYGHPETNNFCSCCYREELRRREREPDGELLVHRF
How it was run: as §1

PRPF8 = PRPF8 (UniProt Q6P2Q9)
How it was run: as §1

PSMD7 = molecular target: T3, PSMD7 (UniProt P51665)
T3 sequence (whole entry): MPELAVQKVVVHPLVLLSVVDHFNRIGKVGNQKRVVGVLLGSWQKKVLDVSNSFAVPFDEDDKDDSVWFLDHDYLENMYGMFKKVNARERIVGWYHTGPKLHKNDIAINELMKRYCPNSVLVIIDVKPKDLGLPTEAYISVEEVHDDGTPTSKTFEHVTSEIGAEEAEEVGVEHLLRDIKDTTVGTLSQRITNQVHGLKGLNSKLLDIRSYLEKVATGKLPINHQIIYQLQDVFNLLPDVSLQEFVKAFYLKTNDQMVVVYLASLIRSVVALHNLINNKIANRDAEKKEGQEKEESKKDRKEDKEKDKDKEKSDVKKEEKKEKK
How it was run: as §1

UCHL1 = UCHL1 (UniProt P09936)
How it was run: as §1

UCHL3 = molecular target: T4, UCHL3 (UniProt P15374)
T4 sequence (whole entry): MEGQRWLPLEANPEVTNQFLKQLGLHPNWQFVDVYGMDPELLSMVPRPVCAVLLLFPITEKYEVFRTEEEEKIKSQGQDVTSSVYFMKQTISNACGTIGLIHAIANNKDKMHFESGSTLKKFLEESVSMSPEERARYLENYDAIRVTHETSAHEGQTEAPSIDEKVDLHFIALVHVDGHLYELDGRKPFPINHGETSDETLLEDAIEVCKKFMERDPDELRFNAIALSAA
How it was run: as §1

UCHL5 = molecular target: T5, UCHL5 (UniProt Q9Y5K5)
T5 sequence (whole entry): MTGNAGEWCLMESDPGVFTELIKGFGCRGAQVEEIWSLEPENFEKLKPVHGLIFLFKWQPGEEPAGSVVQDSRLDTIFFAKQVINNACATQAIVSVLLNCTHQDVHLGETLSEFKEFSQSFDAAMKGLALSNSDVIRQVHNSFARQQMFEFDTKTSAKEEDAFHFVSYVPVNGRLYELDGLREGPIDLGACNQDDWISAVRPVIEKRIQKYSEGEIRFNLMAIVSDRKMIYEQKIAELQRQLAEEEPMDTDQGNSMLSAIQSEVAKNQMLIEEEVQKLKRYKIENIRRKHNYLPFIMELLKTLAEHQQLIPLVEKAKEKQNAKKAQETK
How it was run: as §1

USP10 = USP10 (UniProt Q14694)
How it was run: as §1

USP15 = molecular target: T6, USP15 (UniProt Q9Y4E8)
T6 sequence (whole entry): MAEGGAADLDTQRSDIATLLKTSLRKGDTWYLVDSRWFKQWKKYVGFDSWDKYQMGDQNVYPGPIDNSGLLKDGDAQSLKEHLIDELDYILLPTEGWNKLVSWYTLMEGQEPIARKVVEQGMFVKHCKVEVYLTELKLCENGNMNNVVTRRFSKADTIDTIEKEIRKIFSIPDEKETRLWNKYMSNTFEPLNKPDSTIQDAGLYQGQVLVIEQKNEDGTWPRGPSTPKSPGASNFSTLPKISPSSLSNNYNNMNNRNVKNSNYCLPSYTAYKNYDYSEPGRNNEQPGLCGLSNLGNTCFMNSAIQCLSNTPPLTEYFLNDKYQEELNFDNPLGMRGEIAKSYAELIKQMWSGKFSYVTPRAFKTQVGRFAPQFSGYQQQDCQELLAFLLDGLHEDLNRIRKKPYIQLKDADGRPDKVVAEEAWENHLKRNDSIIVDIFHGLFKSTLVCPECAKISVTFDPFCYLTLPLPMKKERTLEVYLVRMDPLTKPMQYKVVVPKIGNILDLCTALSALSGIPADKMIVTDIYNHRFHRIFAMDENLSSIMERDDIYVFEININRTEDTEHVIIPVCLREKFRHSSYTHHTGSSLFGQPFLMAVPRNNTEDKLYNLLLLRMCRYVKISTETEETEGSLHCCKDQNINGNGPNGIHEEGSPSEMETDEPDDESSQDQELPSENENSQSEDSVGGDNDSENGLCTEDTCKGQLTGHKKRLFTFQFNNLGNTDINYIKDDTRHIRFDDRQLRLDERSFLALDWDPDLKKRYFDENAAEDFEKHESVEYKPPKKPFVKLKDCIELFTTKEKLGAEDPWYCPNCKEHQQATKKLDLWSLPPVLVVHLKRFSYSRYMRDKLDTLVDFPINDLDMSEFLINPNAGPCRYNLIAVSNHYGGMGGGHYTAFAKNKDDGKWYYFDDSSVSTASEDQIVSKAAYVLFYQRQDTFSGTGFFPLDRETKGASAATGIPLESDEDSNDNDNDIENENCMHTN
How it was run: as §1

Measured: log2 ratio of Biotin-Ahx-Ub-VS probe labelling

UCHL1, sequence (P09936 whole entry, looked up): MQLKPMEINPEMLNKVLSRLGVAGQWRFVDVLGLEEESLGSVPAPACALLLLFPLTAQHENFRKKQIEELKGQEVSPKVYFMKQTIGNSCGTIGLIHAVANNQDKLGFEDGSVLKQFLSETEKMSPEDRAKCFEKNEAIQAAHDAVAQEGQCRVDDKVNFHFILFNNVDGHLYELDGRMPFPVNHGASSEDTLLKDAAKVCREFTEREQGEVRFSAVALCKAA
USP10, sequence (Q14694 whole entry): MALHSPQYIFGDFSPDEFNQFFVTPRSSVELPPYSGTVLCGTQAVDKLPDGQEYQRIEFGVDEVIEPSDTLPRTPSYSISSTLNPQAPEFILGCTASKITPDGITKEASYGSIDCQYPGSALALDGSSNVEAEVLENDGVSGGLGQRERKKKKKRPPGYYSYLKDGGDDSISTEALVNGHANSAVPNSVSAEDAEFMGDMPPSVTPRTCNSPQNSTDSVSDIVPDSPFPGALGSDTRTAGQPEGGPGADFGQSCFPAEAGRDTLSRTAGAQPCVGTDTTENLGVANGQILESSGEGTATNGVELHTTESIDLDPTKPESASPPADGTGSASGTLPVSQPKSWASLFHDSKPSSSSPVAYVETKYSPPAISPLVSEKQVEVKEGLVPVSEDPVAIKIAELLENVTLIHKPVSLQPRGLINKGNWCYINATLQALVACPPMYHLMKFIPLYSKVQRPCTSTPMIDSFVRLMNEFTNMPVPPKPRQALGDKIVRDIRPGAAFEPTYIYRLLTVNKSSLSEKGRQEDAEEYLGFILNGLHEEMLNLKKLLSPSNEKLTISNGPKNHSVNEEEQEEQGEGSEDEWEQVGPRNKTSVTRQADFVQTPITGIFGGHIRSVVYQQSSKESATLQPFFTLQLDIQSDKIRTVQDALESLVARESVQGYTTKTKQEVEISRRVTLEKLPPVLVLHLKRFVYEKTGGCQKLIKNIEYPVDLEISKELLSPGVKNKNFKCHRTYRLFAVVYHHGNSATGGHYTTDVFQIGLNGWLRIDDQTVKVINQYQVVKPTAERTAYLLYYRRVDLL

CC(c1ccccc1)N(C)C(=O)CCl (centres undefined)
inactive: OTUD6B 0.00154 | OTUD7B -0.433 | PRPF8 -0.049 | PSMD7 0.0333 | UCHL1 -0.925 | UCHL3 0.257 | UCHL5 -0.0435 | USP10 -0.134 | USP15 -0.334
